We go through 27 compounds from paper PMC5540273 (PLoS ONE, 2017).
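Also: KINOMEscan kinase panel screen.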

In one test the test system is MAP4K5. The following applies: concentration: 1 μM,replicates: in singlicate; n = 1.
For `O=C(NCCNc1ccnc(NCc2ccc(F)cc2)n1)c1cc2ccccc2s1` [GSK1379944], the “%Inh” value came out at 3%. Consider `CCn1c(-c2nonc2N)nc2c(C#CC(C)(C)O)nc(OCCN)cc21.Cl.Cl` [GSK902056], for which the “%Inh” value worked out at 13%. Same read-out and setting: next, `NC(=O)c1cc(-c2ccccc2)cc2c(C3CCNCC3)c[nH]c12` [GSK301362]: 2%; `CCN(CC)CCCCNc1ncc2cc(-c3c(Cl)cccc3Cl)c(NC(=O)NC(C)(C)C)nc2n1`: 71%; `Nc1nc(Nc2ccccc2)cc(-c2ccc3c(N)n[nH]c3c2)n1` [GSK2225749]: 6%. As for `Cc1occc1-c1nc(N)c(OC[C@@H](N)Cc2c[nH]c3ccccc23)cc1-c1cc2c(C)n[nH]c2cn1` [GSK1660450], the “%Inh” value is given as 99.6%. For the compound `Cl.Cl.NC[C@H](CC1CCCCC1)NC(=O)c1cc(Br)c(-c2ccnc3[nH]ccc23)s1` [GSK1581427], the “%Inh” value is given as 0%. Regarding `Cc1n[nH]c2ccc(-c3cc(OC[C@@H](N)Cc4ccccc4)cnc3-c3ccoc3)cc12.O=C(O)C(F)(F)F.O=C(O)C(F)(F)F` [GSK507358], the “%Inh” value is listed as 94.3%. For `C[C@@H]1CCN(C(=O)CC#N)C[C@@H]1N(C)c1ncnc2[nH]ccc12`, the “%Inh” value was 0%. Turning to `O=C(NCCCN1CCOC1=O)c1cnc(NCc2cc(Cl)ccc2Cl)nc1NC1CCCC1`, the “%Inh” value was 23%. `Cc1cc(C(=O)Nc2ccc(Oc3ccc4nc(NC(=O)C5CC5)cn4n3)cc2)nn1-c1ccccc1`: the “%Inh” value turned out to be 0%.

On to `Cc1ccc(-n2nc(C(C)(C)C)cc2NC(=O)Nc2ccc(OCCN3CCOCC3)c3ccccc23)cc1` [GW839464], for which the “%Inh” value turned out to be 0%. As to `Cc1cc2cn[nH]c2cc1-c1cccc2c(N)c(C(N)=O)nnc12`, the “%Inh” value came out at 62%.

Consider `Cl.Cl.NC[C@H](Cc1ccc(C(F)(F)F)cc1)NC(=O)c1cc(Br)c(-c2ccnc3[nH]ccc23)s1` [GSK1487252], for which the “%Inh” value worked out at 0%. For the compound `CN(C)CC(O)COc1ccc(Nc2nccc(-c3cnn4nc(N5CCOCC5)ccc34)n2)cc1` (stereo not drawn) [GW767488], the “%Inh” value is given as 12%.

The next test deals with MAPKAPK2. Particulars: concentration: 1 μM,replicates: in singlicate; n = 1.
Consider `Cl.Cl.Nc1nc(-c2ccc3c(N)n[nH]c3c2)cc(N2CCCC(NC(=O)c3ccccc3)C2)n1` (stereo not drawn) [GSK2286775], for which the “%Inh” value amounted to 0%. As for `CC(C)Nc1cc(-c2ccc3c(N)n[nH]c3c2)nc(N)n1` [GSK2221681], the “%Inh” value was found to be 32%. As to `COc1ccc(C[C@@H](CN)NC(=O)c2cc(Br)c(-c3ccnc4[nH]ccc34)s2)cc1.Cl.Cl` [GSK1389063], the “%Inh” value came to 0%.

Turning to `C[C@H]1Oc2cc(cnc2N)-c2c(nn(C)c2C#N)CN(C)C(=O)c2ccc(F)cc21`, the “%Inh” value stood at 0%. Consider `Cc1ccc2c(-c3ccncc3)c(-c3ccc(F)cc3)nn2c1.Cl` [GW461484], for which the “%Inh” value is reported as 0%. For the compound `C=CC(=O)Nc1cc2c(Nc3ccc(F)c(Cl)c3)ncnc2cc1OCCCN1CCOCC1` [GW781483], the “%Inh” value was 23%. Turning to `CNC(=O)c1ccccc1Sc1ccc2c(/C=C/c3ccccn3)n[nH]c2c1`, the “%Inh” value is 0%. In the case of `C[C@@H](Oc1cc(-c2cnn(C3CCNCC3)c2)cnc1N)c1c(Cl)ccc(F)c1Cl`, the “%Inh” value was found to be 0%. As for `CCN(CC)CCOc1ccc(Nc2ncc3cc(-c4c(Cl)cccc4Cl)c(=O)n(C)c3n2)cc1` [SB-601273], the “%Inh” value came out at 0%. Turning to `CN(C)CCOc1ccc(-c2cc(-c3c[nH]nc3-c3ccccn3)ccn2)cc1` [GW835314], the “%Inh” value came to 0%.

For the compound `Cl.Oc1cc(-c2nc(-c3ccccc3)[nH]c2-c2ccncc2)ccc1Cl` [SB-386023], the “%Inh” value was determined as 28%. `CC(C)N1C(=O)Cc2cc(Nc3ncc(C(F)(F)F)c(NCc4cccc(S(C)(=O)=O)c4)n3)ccc21`: the “%Inh” value is recorded as 0%.

In the case of `O=C(NCCNc1ccnc(NCc2ccc(F)cc2)n1)c1cc2ccccc2s1` [GSK1379944], the “%Inh” value is 7%.

`CCn1c(-c2nonc2N)nc2c(C#CC(C)(C)O)nc(OCCN)cc21.Cl.Cl` [GSK902056]: the “%Inh” value is listed as 24%. `NC(=O)c1cc(-c2ccccc2)cc2c(C3CCNCC3)c[nH]c12` [GSK301362]: the “%Inh” value is given as 1%. Regarding `CCN(CC)CCCCNc1ncc2cc(-c3c(Cl)cccc3Cl)c(NC(=O)NC(C)(C)C)nc2n1`, the “%Inh” value was found to be 0%.

Consider `Nc1nc(Nc2ccccc2)cc(-c2ccc3c(N)n[nH]c3c2)n1` [GSK2225749], for which the “%Inh” value is on record as 0%.

Turning to `Cc1occc1-c1nc(N)c(OC[C@@H](N)Cc2c[nH]c3ccccc23)cc1-c1cc2c(C)n[nH]c2cn1` [GSK1660450], the “%Inh” value is reported as 0%.
